Records with an inconclusive call do not appear. The source made the active and inactive calls. Calls follow the shape of the dose curve; as a rule, active = well fitted curve in the direction sought with a large enough effect; inconclusive = small, poorly fitted or top-dose-only effect, or another doubt; inactive = no such curve, though single readings can be large; an effect the other way counts as inactive or inconclusive.
How the values were obtained:
[1] = qHTS assay for small molecule disruptors of mitochondrial membrane potential screened against the NCATS CANVASS Library (AID 1347389); settings: HepG2 mitochondrial membrane potential, m-MPI red/green ratio, 1.5 h; also: potency is read from the fitted curve at half-maximal effect; nearly all actives have a fitted effect of over 60% in size
Source text: Natural products and their derivatives continue to be wellsprings of nascent therapeutic potential. However, many laboratories have limited resources for biological evaluation, leaving their previously isolated or synthesized compounds largely or completely untested. To address this issue, the Canvass library of natural products was assembled (https://tripod.nih.gov/canvass), in collaboration with academic and industry researchers, for quantitative high-throughput screening (qHTS) across a diverse set of cell-based and biochemical assays. […] The library was formatted into 1536-well plates and evaluated in 50 qHTS (in an 11-pnt concentration series) bioassays with broad scope of disease-relevant mechanisms. The resulting data set from 50 different assays was then systematically analyzed to identify overall trends and specific natural products with interesting biological activities. […] In response to mitochondrial depolarization, the red-to-green fluorescence ratio decreases. […]
Mitochondrial membrane potential protocol: 2,000 HepG2 cells in 5 uL/well were dispensed into black, clear-bottom 1536-well plates using a Multidrop Combi (Thermo Scientific) dispenser. […] Fluorescence intensity (490nm excitation and 535nm emission for monomers; and 540nm excitation and 590nm emissions for aggregates) was measured using an Envision plate reader.

[2] = Secretion counterscreen for inhibitors of the SERCaMP assay screened against the NCATS CANVASS Library (AID 1347390); settings: SH-SY5Y constitutive GLuc secretion, luminescence, 20 h;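 also: light from luciferase secreted into medium read as a measure of general secretion; potency is read from the fitted curve at half-maximal effect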
Outline: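 Counterscreen identifying compounds that disrupt secretion, using SH-SY5Y cells with a constitutively secreted Gaussia luciferase reporter. A 20 h compound exposure (top 77 uM) precedes luminescent detection with coelenterazine.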

[3] = qHTS for activators of Nrf2/ARE signaling pathway screened against the NCATS CANVASS Library (AID 1347391); settings: ARE-bla HepG2, beta-lactamase reporter, 16 h; also: potency is read from the fitted curve at half-maximal effect; nearly all actives have a fitted effect of over 60% in size
Outline: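 ARE-bla HepG2 beta-lactamase reporter cells exposed to compounds for 16 h at 37C; CCF4 substrate 2 h, fluorescence at ex 405 nm, em 460/530 nm. Viability by CellTiter-Glo luminescence.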

[4] = qHTS for inhibitors of ER calcium dysfunction: SERCaMP assay screened against the NCATS CANVASS Library (AID 1347393); settings: SH-SY5Y GLuc-SERCaMP (Gaussia luciferase released on ER calcium loss) secretion, thapsigargin, luminescence; also: potency is read from the fitted curve at half-maximal effect; nearly all actives have a fitted effect of over 40% in size
Source text: Natural products and their derivatives continue to be wellsprings of nascent therapeutic potential. However, many laboratories have limited resources for biological evaluation, leaving their previously isolated or synthesized compounds largely or completely untested. To address this issue, the Canvass library of natural products was assembled (https://tripod.nih.gov/canvass), in collaboration with academic and industry researchers, for quantitative high-throughput screening (qHTS) across a diverse set of cell-based and biochemical assays. The pure (>85% purity by liquid chromatography/mass spectrometry [LC/MS]) Canvass library of 346 natural products were submitted by 45 academic laboratories and companies around the world. We collected pure natural products to circumvent deconvolution and structure elucidation due to time and resource limitations. The library was formatted into 1536-well plates and evaluated in 50 qHTS (in an 11-pnt concentration series) bioassays with broad scope of disease-relevant mechanisms. The resulting data set from 50 different assays was then systematically analyzed to identify overall trends and specific natural products with interesting biological activities. […]
SERCaMP assay protocol: 1. […] Luminescence signal was obtained via the ViewLux plate reader (Perkin Elmer) using the clear emission filter and 1x binning, 5 seconds exposure settings.

[5] = Vero-766 cells viability qHTS against the NCATS CANVASS Library: Counterscreen for Zika virus inhibition assay (AID 1347394); settings: Vero 766 viability, CellTiter-Glo luminescence, 72 h; also: potency is read from the fitted curve at half-maximal effect; nearly all actives have a fitted effect of over 60% in size
Outline: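 This cytotoxicity counterscreen uses African green monkey Vero 766 cells in the absence of Zika virus. Compounds are incubated with cells for 72 h, and ATP-based luminescence reports viability.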

[6] = qHTS for inhibitors of Wild type Zika virus screened against the NCATS CANVASS Library (AID 1347396); settings: Vero cells, Zika virus CPE, CellTiter-Glo, 72 h; series mostly up to 45.9 µM;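 also: ATP luminescence of surviving cells so rescue from viral cell killing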
Outline: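 Vero 766 cells, 1000/well, o/n attach; cpds pin-transferred (11-pt qHTS); WT Zika added; 72 h, 37C, 5% CO2; CellTiter Glo lumi. Uninfected + vehicle = 100% inhibition.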

[7] = Viability qHTS for inhibitors of the SERCaMP assay screened against the NCATS CANVASS Library (AID 1347400); settings: SH-SY5Y SERCaMP cells viability, CellTiter-Glo, 48 h; also: potency is read from the fitted curve at half-maximal effect; nearly all actives have a fitted effect of over 70% in size
Outline: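 SH-SY5Y-GLuc SERCaMP MJH297-derived cells, 1000/well, plated 4 h, then exposed to compounds in an 11-point qHTS series for 48 h at 37C. Viability read as CellTiter-Glo luminescence.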

[8] = Redox Reaction Profiling qHTS: Assay Interference Panel against the NCATS CANVASS Library (AID 1347401); settings: resazurin-DTT redox cycling, fluorescence, 15 min; series mostly up to 57.1 µM
Outline: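 Resazurin (5 uM) conversion to resorufin measured with 200 uM DTT in 50 mM HEPES pH 7.3, 50 mM NaCl. Compounds tested in 11-point qHTS series. Fluorescence (ex 525/em 598 nm) read before and after 15 min dark incubation.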

[9] = qHTS for inhibitors of adenylyl cyclases using a fission yeast platform: a pilot screen against the NCATS LOPAC library (AID 1347410); settings: S. pombe CHP2027, fbp1-GFP fluorescence, 18 h, yeast expressing mammalian AC9 and human GNAS; series mostly up to 57.5 µM
Outline: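 Growth medium went into the plates first, then compounds were pinned (final up to 57 µM), then CHP2027 yeast were added. Plates were incubated overnight (18 h) at 30C in the dark, and GFP was measured by laser scanning cytometry.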

Measured: Potency

C=C1C(=O)O[C@H]2[C@H]1CC/C(C)=C/CC[C@@]1(C)O[C@@H]21
active: [1] 20.9 µM | [2] 15.3 µM | [3] 2.09 µM | [4] 1.72 µM | [5] 29.5 µM | [7] 13.5 µM
inactive: [6] | [8]

CC[C@]1(O)CC2CN(CCc3c([nH]c4ccccc34)[C@@](C(=O)OC)(c3cc4c(cc3OC)N(C)[C@H]3[C@@](O)(C(=O)OC)[C@H](OC(C)=O)[C@]5(CC)C=CCN6CC[C@]43[C@@H]65)C2)C1 (some centres undefined)
inactive: [9]
